Assay [1] is described as follows: qHTS assay to identify small molecule antagonists of the vitamin D receptor (VDR) signaling pathway - cell viability counter screen (AID 743225; active = well fitted curve in the direction sought with a large enough effect in the repeat runs; an effect the other way counts as inactive or inconclusive; also: nearly all actives have a fitted effect of over 50% in size; also: potency is read from the fitted curve at half-maximal effect). The essentials: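 HEK293T VDR-bla; cpd + 1a,25-(OH)2D3 3 nM final, 16 h 37C/5% CO2; B/G FRET substrate 2 h RT; then CellTiter-Glo 30 min RT, luminescence.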
The nature of assay [2]: qHTS assay to identify small molecule agonists of the NFkB signaling pathway (AID 1159509; active = well fitted curve in the direction sought with a large enough effect in the signal ratio in the repeat runs, not every such curve was filed as active; the % refers to the signal ratio; also: series mostly up to about 61 µM). The essentials:
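Pathway activation was measured in ME-180 cells stably expressing beta-lactamase under NF-kB response element control. Substrate cleavage was read as the 460/530 nm emission shift after 5 hr compound incubation.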

Assay [3] in a line: qHTS assay to identify small molecule agonists of the NFkB signaling pathway - cell viability counter screen (AID 1159515). Also: series mostly up to about 61 µM; nearly all actives have a fitted effect of over 55% in size. In outline:
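Read by CellTiter-Glo luminescence (30 min, room temperature) in the wells also used for the beta-lactamase FRET read. ME-180 NFkB-bla cells at 2,000 per well were plated overnight, then exposed to compound for 5 hr at 37 C.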

The nature of assay [4]: qHTS assay to identify small molecule agonists of the endoplasmic reticulum stress response signaling pathway (AID 1159516; active = well fitted activation curve with a large enough effect in the signal ratio in the repeat runs, not every such curve was filed as active; the % refers to the signal ratio). The essentials: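 Ratiometric FRET readout (405 nm excitation; 460 and 530 nm emission) of a beta-lactamase gene driven by the ER stress response element, after 2 hr substrate loading. HeLa ESRE-bla cells were seeded overnight and treated with compounds for only 5 hr at 37 C.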

The nature of assay [5]: qHTS assay to identify small molecule agonists of the endoplasmic reticulum stress response signaling pathway - cell viability counter screen (AID 1159517). Also: series mostly up to about 61 µM; nearly all actives have a fitted effect of over 50% in size. In outline:
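In parallel with the ESRE reporter read, cytotoxicity was scored by CellTiter-Glo luminescence (30 min, room temperature) on HeLa ESRE-bla cells dosed for 5 hr.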

The nature of assay [6]: qHTS assay to identify small molecule antagonists of the retinoid-related orphan receptor gamma (ROR-gamma) signaling pathway - cell viability counter screen (AID 1159520; active = well fitted curve in the direction sought with a large enough effect in the repeat runs; an effect the other way counts as inactive or inconclusive; also: nearly all actives have a fitted effect of over 50% in size; also: potency is read from the fitted curve at half-maximal effect). In outline: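 Tet-on ROR gamma CHO cells were given compounds for 2 hr, then doxycycline hyclate at 1 uM final, and incubated 16 hr at 37 C. Viability was measured as ATP content by CellTiter-Glo luminescence.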

Assay [7] deals with Nuclear receptor ROR-gamma (Homo sapiens) (UniProt P51449). Briefly: qHTS assay to identify small molecule antagonists of the retinoid-related orphan receptor gamma (ROR-gamma) signaling pathway (AID 1159521; active = well fitted curve in the direction sought with a large enough effect in the repeat runs; an effect the other way counts as inactive or inconclusive; also: nearly all actives have a fitted effect of over 50% in size; also: potency is read from the fitted curve at half-maximal effect). The essentials: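 Cells were plated, rested 4 h at 37 C, exposed to compounds for 2 h, then given 1 uM final doxycycline hyclate to induce RORγ expression. After 16 h, ONE-Glo luminescence from the ROR response element reporter was measured.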

Assay [8] in a line: qHTS assay to identify small molecule agonists of the AP-1 signaling pathway - cell viability counter screen (AID 1159525). Also: nearly all actives have a fitted effect of over 55% in size. In outline: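 Same-well cytotoxicity counter screen of the Tox21 10K library in ME-180 cells. The readout is ATP-dependent luminescence after 5 h compound treatment. Data are normalised to DMSO and tetra n-octyl ammonium bromide controls.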
Assay [9] in a line: qHTS assay to identify small molecule agonists of the AP-1 signaling pathway (AID 1159526).
Assay [10] deals with Retinoic acid receptor RXR-alpha (Homo sapiens) (UniProt P19793). Briefly: qHTS assay to identify small molecule agonists of the RXR signaling pathway (AID 1159527). Also: nearly all actives have a fitted effect of over 35% in size. Also: potency is read from the fitted curve at half-maximal effect. The essentials:
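Cells plated at 2,000/well, rested 5 hr at 37 C, pin-dosed with DMSO compound solutions, incubated 16 hr, then loaded with B/G FRET substrate for 2 hr at RT before dual-emission fluorescence reading.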

This passage reports Potency and outcome results from PubChem BioAssay (Tox21).

Where “and” joins values, the source holds several entries; their conditions need not be identical. Identical values can stand only once. Results filed as inconclusive are left out. Where a structure was tested more than once in an assay, its records may differ in their call. Calls of active or inactive are those of the source. Unless noted, calls follow the shape of the full dose curve.

Chain of Retinoic acid receptor RXR-alpha (Homo sapiens) (P19793 whole entry, looked up): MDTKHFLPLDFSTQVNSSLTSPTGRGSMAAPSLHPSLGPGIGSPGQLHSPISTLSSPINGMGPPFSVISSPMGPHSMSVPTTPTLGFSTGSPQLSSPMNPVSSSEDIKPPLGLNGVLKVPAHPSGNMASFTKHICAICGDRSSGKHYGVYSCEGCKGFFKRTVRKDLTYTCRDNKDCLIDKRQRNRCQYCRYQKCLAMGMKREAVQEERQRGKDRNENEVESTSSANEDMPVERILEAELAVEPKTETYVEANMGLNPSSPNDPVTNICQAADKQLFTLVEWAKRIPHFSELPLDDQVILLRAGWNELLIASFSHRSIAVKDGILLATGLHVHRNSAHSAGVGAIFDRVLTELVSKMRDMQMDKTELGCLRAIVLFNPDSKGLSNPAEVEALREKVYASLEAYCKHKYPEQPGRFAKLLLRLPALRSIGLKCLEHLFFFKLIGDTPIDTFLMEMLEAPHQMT

Consider `CCCCCCOC(=O)c1ccccc1C(=O)OCCCCCC`, for which the Potency result in assay [1], in assay [3], in assay [5], in [6], in assay [7] and in [8] was “inactive” in each case. Besides, in assay [10], the Potency result is “inactive”. For the same molecule, the molecule was called inactive in [2], in assay [4] and in [9].

As for `Nc1ccc(Cl)c(Cl)c1`, the Potency result in assay [1], in assay [3], in assay [5], in assay [6], in [7] and in assay [8] was “inactive” each time. The Potency entry in [10] was “inactive”. The call in assay [2], in assay [4] and in [9] was inactive.

On to `C=CCc1ccc(OC)cc1`, for which the Potency entry in [1], in [3], in [5], in [6], in assay [7] and in assay [8] was “inactive” throughout. Moreover, in assay [10], the Potency entry is “inactive”. The outcome in [2], in assay [4] and in assay [9] was inactive.

Consider `CC(O)CCO` (stereo unspecified), for which the Potency result in [1], in [3], in [5], in [6], in assay [7] and in [8] was “inactive” throughout. Also, the Potency entry in assay [10] is “inactive”. Also, the call in assay [2], in assay [4] and in [9] was inactive.

As for `S=C1NCCN1`, the Potency result in [1], in [3], in assay [5], in assay [6], in assay [7] and in assay [8] was “inactive” throughout. The Potency entry in assay [10] was “inactive”. The molecule was called inactive in assay [2], in assay [4] and in [9].

Consider `Nc1ccncc1`, for which the Potency result in assay [1], in assay [3], in assay [5], in [6], in assay [8] and in assay [10] was “inactive” in each case. The molecule was classed as inactive in assay [2], in [4] and in [9].

As for `CCOP(=S)(OCC)O/N=C(\C#N)c1ccccc1`, the Potency result in [1], in assay [3], in assay [5], in assay [6], in assay [7] and in assay [8] was “inactive” in each case. In assay [10], the Potency result was “inactive”. The call in assay [2] and in assay [4] was inactive.

For `O=P(Oc1ccccc1)(Oc1ccccc1)Oc1ccccc1`, the Potency entry in assay [1], in assay [3], in assay [5], in assay [6] and in [8] was “inactive” throughout. Moreover, the molecule was classed as inactive in assay [2], in assay [4] and in [9].

Take `CCCCC(CC)COC(=O)Cl` (stereo unspecified): the Potency result in assay [1], in [3], in [5], in assay [6], in [8] and in [10] was “inactive” throughout. Moreover, the molecule was classed as inactive in assay [2], in [4] and in assay [9].

As to `CC(C)(C)c1ccccc1O`, the Potency result in [1], in [3], in assay [5], in [6], in assay [7] and in assay [8] was “inactive” each time. Also, in [10], the Potency entry is “inactive”. The molecule was called inactive in assay [2] and in assay [4].

On to `COc1ccc(C(CN(C)C)C2(O)CCCCC2)cc1` (stereo unspecified), for which the Potency entry in assay [1], in [3], in [5], in assay [6], in assay [8] and in assay [10] was “inactive” throughout. Moreover, the molecule was called inactive in [2], in assay [4] and in [9].

Consider `COc1ccc(C=O)cc1`, for which the Potency entry in assay [1], in assay [3], in assay [5], in assay [6], in assay [7] and in [8] was “inactive” each time. Moreover, the Potency result in assay [10] was “inactive”. The call in assay [2], in assay [4] and in [9] was inactive.

Consider `C1=Cc2cccc3cccc1c23`, for which the Potency entry in assay [1], in [3], in assay [5], in assay [6], in [7] and in assay [8] was “inactive” throughout. The Potency result in [10] is “inactive”. The result in [2], in assay [4] and in assay [9] was inactive.

On to `CCOc1cc(C=O)ccc1O`, for which the Potency entry in assay [1], in [3], in [5], in [6], in assay [7] and in assay [8] was “inactive” throughout. For the same molecule, the molecule was called inactive in [2], in assay [4] and in assay [9].

In the case of `Oc1ccc(-c2ccccc2)cc1`, the Potency result in [1], in assay [3], in [5], in [6], in assay [7] and in assay [8] was “inactive” in each case. The molecule was classed as inactive in assay [2], in assay [4] and in assay [9]. Besides, the Potency in [10] was 5.42 µM (active) and inactive.

Regarding `CCCCCCCCCCCOC(=O)c1ccccc1C(=O)OCCCCCCCCCCC`, the Potency entry in assay [1], in assay [3], in assay [6], in [7], in [8] and in [10] was “inactive” each time. Further, the call in assay [2], in [4] and in assay [9] was inactive.

Take `C#CCOS(=O)OC1CCCCC1Oc1ccc(C(C)(C)C)cc1` (stereo unspecified): the Potency in assay [1] is 38.9 µM (active); in [6], 30.7 µM (active) and 54.5 µM (active); in assay [7], 1.94 µM (active) and 3.86 µM (active). For the same molecule, the result in assay [2] and in assay [4] was inactive. For the same molecule, the Potency entry in assay [3] and in [8] was “inactive” each time.

Take `N#CCCCl`: the Potency entry in [1], in assay [3], in assay [6], in [7], in assay [8] and in [10] was “inactive” throughout. The call in [2], in assay [4] and in [9] was inactive.

With `C=C(C)C(=O)OCC1CO1` (stereo unspecified), the Potency result in assay [1], in assay [3], in assay [6], in [7], in assay [8] and in [10] was “inactive” each time. For the same molecule, the call in assay [2], in assay [4] and in assay [9] was inactive.

For the molecule `c1nc[nH]n1`, the Potency result in assay [1], in [3], in assay [6], in [7], in [8] and in assay [10] was “inactive” in each case. In addition, the result in assay [2], in assay [4] and in [9] was inactive.

For the molecule `Cc1cc(C)cc(C)c1`, the Potency entry in assay [1], in assay [3], in assay [6], in assay [7], in assay [8] and in assay [10] was “inactive” in each case. The outcome in assay [2], in [4] and in [9] was inactive.

Take `Oc1c(Cl)c(Cl)c(Cl)c(Cl)c1Cl`: the Potency result in assay [1], in [3], in [5], in assay [6] and in assay [8] was “inactive” each time. Further, the result in [2] and in [9] was inactive. Besides, the Potency in assay [7] was 54.5 µM (active).

In the case of `Cc1ccc2c(c1N)C(=O)c1ccccc1C2=O`, the Potency entry in [1], in [3], in assay [5], in assay [6], in assay [7] and in [8] was “inactive” throughout. In addition, the Potency entry in assay [10] was “inactive”. Moreover, the result in assay [2] and in [9] was inactive.

As to `CNC(=O)Oc1cccc2c1OC(C)(C)O2`, the Potency entry in assay [1], in assay [3], in [6], in [8] and in assay [10] was “inactive” throughout. Also, the call in [2], in assay [4] and in assay [9] was inactive.

Take `CCc1cccc(CC)c1N(COC)C(=O)CCl`: the Potency result in assay [1], in assay [3], in assay [5], in assay [6] and in assay [8] was “inactive” each time. Also, the call in assay [2] and in assay [9] was inactive.
